Assay [1] has as its target CCAAT/enhancer-binding protein beta (Homo sapiens) (UniProt P17676). The assay can be described thus: ATG_C_EBP_CIS: Attagene CIS-FACTORIAL HepG2 Assay for human CCAAT/Enhancer Binding Protein (C/EBP) beta (AID 2282927). As to conditions: HepG2 Attagene cis-factorial transcription factor reporter; actives raise or lower the signal. Put shortly: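 Following a 24 h incubation with test chemical, transfected HepG2 cells yielded RNA whose reporter transcripts were quantified by RT-PCR and fluorescent capillary electrophoresis, with DMSO serving as baseline for bidirectional fitting.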

Assay [2] in a line: ATG_DR4_LXR_CIS: Attagene CIS-FACTORIAL HepG2 Assay for human Liver X Receptor (LXR), DR4 submotif (AID 2282929). The settings on record: HepG2 Attagene DR4 cis-reporter, mRNA transcription; actives raise or lower the signal. Put shortly: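 After transient transfection with multiplexed cis-promoter reporter units, HepG2 cells received test chemicals for 24 h. Reporter mRNA induction, detected by fluorescence after RT-PCR and capillary electrophoresis, was scored relative to DMSO.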

Assay [3] is described as follows: ATG_AP_2_CIS: Attagene CIS-FACTORIAL HepG2 Assay for human Activator Protein 2 (AP-2) (AID 2282932). The settings on record: HepG2 AP-2 cis-reporter, Attagene transcription factor profiling; actives raise or lower the signal. Summed up:
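Bidirectional curve fitting against DMSO was applied to reporter mRNA signals from HepG2 cells 24 h after dosing. Cis-promoter reporter units, transiently transfected, were read by RT-PCR plus capillary electrophoresis.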

Assay [4] deals with Transcription factor E2F1 (Homo sapiens) (UniProt Q01094). Put plainly: ATG_E2F_CIS: Attagene CIS-FACTORIAL HepG2 Assay for human E2F Transcription Factor 1 (AID 2282935). As to conditions: HepG2 Attagene cis-reporter, E2F reporter RNA transcripts; actives raise or lower the signal. Summed up:
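Multiplexed cis-reporter assay: HepG2, transient transfection, 24 h dosing, mRNA quantitation by labeled RT-PCR and CE.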

The nature of assay [5]: ATG_E_Box_CIS: Attagene CIS-FACTORIAL HepG2 Assay for human Enhancer Box (E-box) (AID 2282936). As to conditions: HepG2 E-box cis-reporter transcription, actives raise or lower the signal. Put shortly:
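Multiplexed CIS reporter system in transiently transfected HepG2 cells measures native transcription factor activity. Reporter RNA after 24 h exposure is profiled by RT-PCR-capillary electrophoresis.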

A short description of assay [6]: ATG_M_19_CIS: Attagene CIS-FACTORIAL HepG2 Assay for M19 Transcription Factor (Internal Marker) (AID 2282939). As to conditions: HepG2 Attagene CIS-FACTORIAL M19 internal marker reporter; actives raise or lower the signal. Put shortly: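 Signals come from fluorescence of labelled reporter-specific PCR fragments resolved by capillary electrophoresis, following 24 h treatment of HepG2 cells transfected with cis-promoter reporter units; activity was fitted in both directions relative to DMSO.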

Assay [7] can be described thus: ATG_GLI_CIS: Attagene CIS-FACTORIAL HepG2 Assay for human Zinc Finger Protein GLI1 (AID 2282945). As to conditions: HepG2, Attagene cis-factorial reporter mRNA, GLI element; actives raise or lower the signal. Put shortly:
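HepG2 cells transiently transfected with cis-promoter multiplexed reporter units report endogenous transcription factor activity. After 24 h chemical exposure, reporter mRNA was quantified by RT-PCR, 6-FAM labelling, HpaI digestion and capillary electrophoresis, with bidirectional fitting against DMSO.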

Assay [8] is described as follows: ATG_ISRE_CIS: Attagene CIS-FACTORIAL HepG2 Assay for human Interferon Regulatory Factor 1 (IRF1) binding to an Interferon-Stimulated Response Element (ISRE) (AID 2282948). The settings on record: HepG2 ISRE cis-reporter (Attagene), mRNA transcription readout; actives raise or lower the signal. Summed up:
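Transfected HepG2 (multiple reporter transcription units, cis elements) dosed 24 h. RNA → oligo(dT) RT → PCR → 6-FAM primer extension → HpaI → CE. DMSO = negative control/baseline.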

The nature of assay [9]: ATG_M_32_CIS: Attagene CIS-FACTORIAL HepG2 Assay for M32 Transcription Factor (Internal Marker) (AID 2282949).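 Further: background control marker of the multiplexed CIS panel rather than a real target.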 The settings on record: HepG2 Attagene cis-factorial M32 reporter, mRNA; actives raise or lower the signal. Summed up:
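Fluorescent capillary electrophoresis peaks of HpaI-digested, FAM-labelled RT-PCR reporter products give the signal. Source: transiently transfected human liver HepG2 cells, 24 h after chemical dosing; bidirectional fitting against DMSO.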

Assay [10] in a line: ATG_PXRE_CIS: Attagene CIS-FACTORIAL HepG2 Assay for human Pregnane X Receptor Element (PXRE) (AID 2282957). As to conditions: HepG2 Attagene CIS-FACTORIAL PXRE reporter, mRNA; actives raise or lower the signal. Put shortly: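 Cis-element reporter mRNA in human hepatoma HepG2 cells is measured 24 h post-dosing by RT-PCR, primer-extension labeling and capillary electrophoresis; gain or loss of signal is fitted relative to DMSO.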

The nature of assay [11]: ATG_Sox_CIS: Attagene CIS-FACTORIAL HepG2 Assay for human SRY-box transcription factor (SOX) (AID 2282960). As to conditions: HepG2 Attagene cis-factorial SOX reporter, mRNA; actives raise or lower the signal. Summed up: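 Using transiently transfected HepG2 cells, reporter transcription driven by cis elements was assessed 24 h after dosing. Signal was fluorescence of capillary-separated RT-PCR products, with DMSO defining baseline activity.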

The target in assay [12] is Transcription factor Sp1 (Homo sapiens) (UniProt P08047). The assay can be described thus: ATG_Sp1_CIS: Attagene CIS-FACTORIAL HepG2 Assay for human Specificity Protein 1 (Sp1) (AID 2282961). As to conditions: HepG2 Sp1 cis-reporter transcription, actives raise or lower the signal. Summed up:
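After transient transfection of HepG2 cells with cis-promoter reporter units and 24 h chemical treatment, reporter transcripts were quantified by RT-PCR and capillary electrophoresis fluorescence. Gain- and loss-of-signal fitted against DMSO.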

In assay [13] the target is Signal transducer and activator of transcription 3 (Homo sapiens) (UniProt P40763). Put plainly: ATG_STAT3_CIS: Attagene CIS-FACTORIAL HepG2 Assay for human Signal Transducer and Activator of Transcription 3 (STAT3) (AID 2282963). As to conditions: HepG2, Attagene cis-factorial STAT3 reporter transcription; actives raise or lower the signal. Put shortly:
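Transcript-level reporter assay. HepG2 transient MRTU transfection, 24 h exposure, fluorescence detection after RT-PCR and CE; DMSO baseline.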

Assay [14] in a line: ATG_TA_CIS: Attagene CIS-FACTORIAL HepG2 Assay for human TA Basal Promoter (AID 2282964). As to conditions: HepG2 Attagene CIS-factorial TA basal promoter reporter; actives raise or lower the signal. Summed up: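 Fluorescence from labelled RT-PCR reporter fragments, separated by capillary electrophoresis, gives the signal. Cells: HepG2 transiently carrying multiple reporter units, 24 h chemical dosing. Gain or loss relative to DMSO.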

A short description of assay [15]: ATG_TCF_b_cat_CIS: Attagene CIS-FACTORIAL HepG2 Assay for human T-Cell-Factor with beta-catenin (TCF/b-cat) (AID 2282965). As to conditions: HepG2 TCF/beta-catenin cis-reporter transcription, actives raise or lower the signal. Put shortly:
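Using capillary electrophoresis as the read-out, labelled reporter cDNA fragments from transiently transfected HepG2 were sized and quantified. Exposure lasted 24 hours; activity in either direction was referenced to DMSO.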

A short description of assay [16]: ATG_TAL_CIS: Attagene CIS-FACTORIAL HepG2 Assay for human TAL Basal Promoter (AID 2282966).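 Further: background control endpoint measuring basal TAL promoter reporter mRNA not a specific factor.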 The settings on record: HepG2 Attagene cis-factorial TAL promoter reporter; actives raise or lower the signal. Summed up:
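In this cell-based multiplex, HepG2 liver cells bearing cis-promoter reporter constructs are dosed for 24 hours. Total RNA is reverse-transcribed and amplified, labelled fragments are sized by capillary electrophoresis, and signal changes are fitted bidirectionally versus DMSO.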

The target of assay [17] is X-box-binding protein 1 (Homo sapiens) (UniProt P17861). Put plainly: ATG_Xbp1_CIS: Attagene CIS-FACTORIAL HepG2 Assay for human X-box Binding Protein 1 (XBP1) (AID 2282972). The settings on record: HepG2 XBP1 cis-element reporter, Attagene multiplex; actives raise or lower the signal. Summed up:
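HepG2, transient MRTU transfection (cis-promoter driven), 24 h compound exposure. Total RNA → oligo(dT) RT → PCR → 6-FAM labeling → HpaI cut → CE. Bidirectional fit vs DMSO.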

Assay [18] deals with Transcriptional activator Myb (Homo sapiens) (UniProt P10242). Put plainly: ATG_Myb_CIS: Attagene CIS-FACTORIAL HepG2 Assay for human Myeloblastosis (Myb) Proto-Oncogene Transcription Factor (AID 2282986). As to conditions: HepG2 Attagene CIS-FACTORIAL Myb reporter transcription; actives raise or lower the signal. Summed up:
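Multiplexed cis-reporter system in HepG2: transient transfection, 24 h treatment, mRNA readout by RT-PCR and capillary electrophoresis. Both increases and decreases are scored versus DMSO negative control.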

Assay [19] concerns the target Myc proto-oncogene protein (Homo sapiens) (UniProt P01106). The assay can be described thus: ATG_Myc_CIS: Attagene CIS-FACTORIAL HepG2 Assay for human Myelocytomatosis (Myc) Proto-Oncogene Transcription Factor (AID 2282990). The settings on record: HepG2, Attagene cis-reporter transcription factor activity; actives raise or lower the signal. Summed up: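 Multiplexed cis-reporter transcription in HepG2 cells after 24 h chemical treatment. Reporter mRNA measured by RT-PCR and capillary electrophoresis fluorescence; activity fitted bidirectionally against DMSO control.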

The nature of assay [20]: ATG_Oct_MLP_CIS: Attagene CIS-FACTORIAL HepG2 Assay for human Octamer-Binding Transcription Factor (Oct) (AID 2282993). As to conditions: HepG2 Attagene cis-factorial Oct reporter, mRNA; actives raise or lower the signal. Put shortly:
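HepG2, transient MRTU transfection, cis promoter elements; 24 h dosing; RT-PCR/CE fluorescence read-out of reporter mRNA; fit both directions vs DMSO.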

Calls of active or inactive are those of the source. How the source made its calls: active means hit-call score of the fitted dose curve at least 0.9, where 1 is the maximum; inactive means score below 0.9.

Myc proto-oncogene protein (Homo sapiens), sequence (P01106 whole entry, looked up): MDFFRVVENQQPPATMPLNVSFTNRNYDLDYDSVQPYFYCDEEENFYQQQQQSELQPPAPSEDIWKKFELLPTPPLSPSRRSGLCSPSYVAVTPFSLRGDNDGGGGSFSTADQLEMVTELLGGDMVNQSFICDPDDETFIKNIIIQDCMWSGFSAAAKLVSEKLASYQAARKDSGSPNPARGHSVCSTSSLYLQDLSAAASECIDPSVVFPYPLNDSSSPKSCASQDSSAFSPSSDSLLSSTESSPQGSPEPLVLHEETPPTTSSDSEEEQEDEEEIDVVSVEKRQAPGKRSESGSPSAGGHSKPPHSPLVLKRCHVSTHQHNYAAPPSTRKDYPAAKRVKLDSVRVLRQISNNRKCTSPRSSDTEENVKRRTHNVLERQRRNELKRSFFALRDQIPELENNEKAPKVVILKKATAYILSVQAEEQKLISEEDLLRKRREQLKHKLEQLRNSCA
Transcription factor E2F1 (Homo sapiens), sequence (Q01094 whole entry, looked up): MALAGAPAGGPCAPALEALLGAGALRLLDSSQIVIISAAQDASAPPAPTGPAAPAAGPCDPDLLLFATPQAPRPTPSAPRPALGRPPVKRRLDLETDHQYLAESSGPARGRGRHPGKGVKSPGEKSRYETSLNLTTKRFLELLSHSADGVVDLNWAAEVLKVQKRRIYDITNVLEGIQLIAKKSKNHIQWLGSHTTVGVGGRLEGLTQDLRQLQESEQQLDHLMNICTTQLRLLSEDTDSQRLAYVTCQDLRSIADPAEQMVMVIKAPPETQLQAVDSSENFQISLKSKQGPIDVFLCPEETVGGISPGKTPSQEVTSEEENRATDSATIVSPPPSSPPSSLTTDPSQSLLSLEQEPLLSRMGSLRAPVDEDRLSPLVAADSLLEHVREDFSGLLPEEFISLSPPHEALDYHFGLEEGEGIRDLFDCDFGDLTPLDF
X-box-binding protein 1 (Homo sapiens), sequence (P17861 whole entry, looked up): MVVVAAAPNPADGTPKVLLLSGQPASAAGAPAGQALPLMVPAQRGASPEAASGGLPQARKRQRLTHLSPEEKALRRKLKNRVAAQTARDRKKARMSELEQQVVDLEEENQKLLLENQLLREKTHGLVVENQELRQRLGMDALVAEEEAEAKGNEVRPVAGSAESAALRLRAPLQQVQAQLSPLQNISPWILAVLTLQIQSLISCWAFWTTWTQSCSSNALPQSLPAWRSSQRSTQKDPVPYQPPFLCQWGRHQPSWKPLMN
Transcriptional activator Myb (Homo sapiens), sequence (P10242 whole entry, looked up): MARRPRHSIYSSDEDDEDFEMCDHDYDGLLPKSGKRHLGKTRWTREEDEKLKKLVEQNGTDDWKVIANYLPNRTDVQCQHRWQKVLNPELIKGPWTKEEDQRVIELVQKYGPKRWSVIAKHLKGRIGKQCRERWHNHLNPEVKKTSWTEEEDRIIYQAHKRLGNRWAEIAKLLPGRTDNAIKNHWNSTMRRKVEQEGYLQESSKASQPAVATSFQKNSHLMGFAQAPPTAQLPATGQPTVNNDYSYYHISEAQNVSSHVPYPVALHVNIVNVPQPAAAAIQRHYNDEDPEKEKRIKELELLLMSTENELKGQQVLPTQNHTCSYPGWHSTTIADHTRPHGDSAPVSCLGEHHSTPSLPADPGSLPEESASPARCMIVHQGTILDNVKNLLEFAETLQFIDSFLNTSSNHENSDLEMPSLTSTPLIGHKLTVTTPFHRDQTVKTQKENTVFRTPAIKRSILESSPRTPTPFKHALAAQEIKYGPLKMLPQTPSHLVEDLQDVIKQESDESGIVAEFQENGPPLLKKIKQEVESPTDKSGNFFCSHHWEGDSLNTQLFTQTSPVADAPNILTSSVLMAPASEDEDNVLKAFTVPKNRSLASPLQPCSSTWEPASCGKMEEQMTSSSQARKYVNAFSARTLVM
CCAAT/enhancer-binding protein beta (Homo sapiens), sequence (P17676 whole entry, looked up): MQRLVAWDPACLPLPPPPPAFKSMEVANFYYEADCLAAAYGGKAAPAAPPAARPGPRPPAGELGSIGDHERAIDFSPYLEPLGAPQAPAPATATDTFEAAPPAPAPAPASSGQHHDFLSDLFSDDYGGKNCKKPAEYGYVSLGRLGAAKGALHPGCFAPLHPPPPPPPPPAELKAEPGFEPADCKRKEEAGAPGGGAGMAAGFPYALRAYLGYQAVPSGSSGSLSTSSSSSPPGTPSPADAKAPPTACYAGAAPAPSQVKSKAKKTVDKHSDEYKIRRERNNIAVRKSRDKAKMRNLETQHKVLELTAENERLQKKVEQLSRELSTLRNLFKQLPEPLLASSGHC
Signal transducer and activator of transcription 3 (Homo sapiens), sequence (P40763 whole entry, looked up): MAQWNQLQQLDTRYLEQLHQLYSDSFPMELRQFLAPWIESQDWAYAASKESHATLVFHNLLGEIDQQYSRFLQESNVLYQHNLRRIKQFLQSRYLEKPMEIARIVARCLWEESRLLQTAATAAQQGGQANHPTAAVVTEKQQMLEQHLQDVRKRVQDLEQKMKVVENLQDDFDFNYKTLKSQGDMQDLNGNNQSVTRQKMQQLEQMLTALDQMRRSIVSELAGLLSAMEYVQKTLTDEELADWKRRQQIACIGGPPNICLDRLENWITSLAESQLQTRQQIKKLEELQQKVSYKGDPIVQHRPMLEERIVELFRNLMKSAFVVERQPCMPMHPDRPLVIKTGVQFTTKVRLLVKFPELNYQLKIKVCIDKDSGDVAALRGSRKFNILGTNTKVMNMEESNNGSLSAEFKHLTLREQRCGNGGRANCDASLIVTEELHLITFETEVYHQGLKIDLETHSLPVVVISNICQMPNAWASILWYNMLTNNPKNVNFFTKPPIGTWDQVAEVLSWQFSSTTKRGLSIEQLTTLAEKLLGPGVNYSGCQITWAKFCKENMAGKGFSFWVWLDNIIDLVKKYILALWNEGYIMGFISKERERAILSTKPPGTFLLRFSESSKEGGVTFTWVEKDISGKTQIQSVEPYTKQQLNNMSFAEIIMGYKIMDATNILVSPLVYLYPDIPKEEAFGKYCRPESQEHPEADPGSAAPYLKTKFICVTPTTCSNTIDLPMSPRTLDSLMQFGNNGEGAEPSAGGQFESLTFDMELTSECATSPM
Transcription factor Sp1 (Homo sapiens), sequence (P08047 whole entry, looked up): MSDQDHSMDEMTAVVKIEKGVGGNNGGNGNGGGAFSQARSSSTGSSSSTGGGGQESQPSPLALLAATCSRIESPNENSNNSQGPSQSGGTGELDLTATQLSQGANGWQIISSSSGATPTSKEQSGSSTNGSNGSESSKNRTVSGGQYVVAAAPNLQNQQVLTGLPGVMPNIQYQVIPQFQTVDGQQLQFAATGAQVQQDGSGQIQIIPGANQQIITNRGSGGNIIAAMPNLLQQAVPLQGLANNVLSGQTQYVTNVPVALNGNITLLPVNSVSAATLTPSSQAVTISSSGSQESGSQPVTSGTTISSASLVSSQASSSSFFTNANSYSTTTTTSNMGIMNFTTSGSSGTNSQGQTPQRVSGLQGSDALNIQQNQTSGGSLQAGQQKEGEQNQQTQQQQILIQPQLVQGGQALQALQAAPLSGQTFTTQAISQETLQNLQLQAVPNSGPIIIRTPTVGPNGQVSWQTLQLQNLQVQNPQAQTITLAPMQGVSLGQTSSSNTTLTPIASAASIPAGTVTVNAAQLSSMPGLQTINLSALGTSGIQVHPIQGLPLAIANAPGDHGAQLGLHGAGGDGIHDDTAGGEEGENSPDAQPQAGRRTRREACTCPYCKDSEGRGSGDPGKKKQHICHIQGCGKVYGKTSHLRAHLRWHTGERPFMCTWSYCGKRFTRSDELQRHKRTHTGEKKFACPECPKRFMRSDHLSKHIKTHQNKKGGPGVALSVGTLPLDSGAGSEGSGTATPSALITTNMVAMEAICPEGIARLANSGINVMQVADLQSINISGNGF

On to `COc1cc(OC)c(OC)cc1C=O`, for which the outcome in assay [1], in assay [2], in assay [3], in assay [4], in assay [5] and in assay [6] was inactive. Besides, the outcome in assay [7], in assay [8], in [9], in assay [11], in assay [12] and in assay [13] was inactive. For the same compound, the call in [14], in assay [15], in assay [16], in [17], in assay [18] and in assay [19] was inactive. Besides, in assay [20], the compound was called inactive. For the same compound, the concentration at half-maximal activity (AC50) in assay [10] is 50500 nM (active).
Regarding `O=[N+]([O-])O.O=[N+]([O-])O.[Cd]`, the AC50 was 1830 nM (active) in assay [1]; 666 nM (active) in assay [2]; 9580 nM (active) in [7]; 1030 nM (active) in assay [8]; 872 nM (active) in [10]; 1310 nM (active) in assay [11]. In addition, the half-maximal activity concentration (AC50) in [12] was 1380 nM (active); in assay [13] it was 11100 nM (active); in assay [17], 1430 nM (active); in assay [19], 962 nM (active); in [20], 1160 nM (active). The result in [3], in [4], in assay [5], in assay [6], in [9] and in assay [14] was inactive. In addition, the result in assay [15], in assay [16] and in assay [18] was inactive.
As to `COCC(=O)N(c1c(C)cccc1C)N1CCOC1=O`, the outcome in assay [1], in assay [2], in assay [3], in [4], in assay [5] and in assay [6] was inactive. In addition, the compound was called inactive in assay [7], in [8], in assay [9], in assay [11], in assay [12] and in assay [13]. For the same compound, the result in assay [14], in assay [15], in [16], in [17], in assay [18] and in [19] was inactive. In assay [20], the outcome was inactive. For the same compound, the AC50 in assay [10] was 29900 nM (active).

The AC50 is the concentration at which the activity in the assay is half-maximal.

Values taken from PubChem BioAssay (EPA / NIEHS).
